Experiment in all cases: NCI-60 one-dose screen, 48 h (100 = growth as untreated, 0 = no growth, -100 = all killed)
Conditions in all cases: 10 µM unless noted

Assay [1] concerns HCT-15 colon.
Assay [2] has as its system HT29 colon.
Assay [3] has as its system SNB-75 CNS.
Assay [4] has as its system SNB-19 CNS.
In assay [5] the test system is U251 CNS.
Assay [6] concerns PC-3 prostate.
The test system of assay [7] is SK-MEL-5 melanoma.
The test system of assay [8] is UACC-62 melanoma.
Assay [9] has as its system LOX IMVI melanoma.
Assay [10] deals with SK-MEL-28 melanoma.
The test system of assay [11] is SK-MEL-2 melanoma.
Assay [12] deals with SN12C renal.
Assay [13] concerns UO-31 renal.
For assay [14], the system named is TK-10 renal.
Assay [15] has as its system ACHN renal.
In assay [16] the test system is CAKI-1 renal.
For assay [17], the system named is CCRF-CEM leukemia.
Assay [18] concerns MOLT-4 leukemia.
Assay [19] concerns A498 renal.

Results on eight compounds are retold here after PubChem BioAssay (NCI).

SMILES strings stand for the structures. This is part of a sample that, as a whole, favours compounds with a hit. Of some 83,000 tested, about 20% had one in any assay.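 Activity criterion: percent growth below 10, measured after cells in 96-well plates were exposed to a single compound concentration for 48 hours.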 A number with no mark means an inactive call. The source made the active and inactive calls.

As to `COc1ccc(C2SCC(=O)N2NC(=O)c2ccc(NC(=O)c3ccccn3)cc2)cc1OC` (stereo not drawn), the growth is 107% in assay [1]; 97.8% in [2]; 84.3% in assay [3]; 95.5% in assay [4]; 94.2% in assay [5]; 95.3% in [6]. For the same compound, the growth in [7] is 102%; in assay [8], 91.5%; in assay [9], 99.5%; in [10], 104%; in assay [11] it was 94.5%; in assay [12], 97.3%. The growth in assay [13] was 89.7%; in assay [14], 90.1%; in assay [15], 99.2%; in [16] it was 96.9%; in assay [17], 101%; in assay [18], 92.1%.

With `Nc1nc(-c2ccccc2)cs1`, the growth in assay [1] was 106%; in assay [2] it was 100%; in assay [3], 84.3%; in [4], 105%; in assay [5] it was 98.9%; in [6], 98.1%. The growth in assay [7] is 102%; in [8], 107%; in [9], 97.9%; in assay [10], 109%; in assay [11], 82.1%; in [12], 101%. For the same compound, the growth in assay [13] is 75.7%; in [14], 98.5%; in assay [15] it was 103%; in [16], 94%; in [17], 110%; in assay [18], 105%.

In the case of `COc1ccc(C(=O)c2cc(OC)c(OC)c(OC)c2)cc1/C=C/C(=O)c1ccc(O)cc1`, the growth in assay [1] was -29.5% (active); in assay [2], 26.2%; in assay [3], 28.7%; in [4], 34.8%; in assay [5] it was 0.446% (active); in [6], 54.1%. In addition, the growth in assay [7] is 11.3%; in [8], 20.1%; in assay [9] it was 0.734% (active); in [10] it was 22.5%; in [11] it was 14.8%; in [12] it was 17.7%. The growth was 36.4% in assay [13]; 75.1% in [14]; -62.8% (active) in assay [15]; 24.8% in [16]; 10.7% in assay [17]; 15.5% in [18].

For the compound `O=C(CN1CCOCC1)Nc1ccc(-c2nc3ccccc3s2)cc1`, the growth in [1] was 93.7%; in [2], 103%; in assay [3], 100%; in assay [4], 101%; in [5] it was 89.5%; in [6], 93%. For the same compound, the growth was 92.7% in assay [7]; 100% in [8]; 99.9% in assay [9]; 102% in assay [10]; 115% in assay [11]; 101% in [12]. Also, the growth was 95% in assay [13]; 112% in assay [14]; 104% in assay [15]; 99.7% in assay [16]; 95.5% in [17]; 99.4% in [18].

Consider `O=S(=O)(NCCNc1nccc(-c2c(-c3ccccc3)nc3sccn23)n1)c1ccc(O)cc1`, for which the growth was 47.9% in assay [1]; 21.4% in [2]; 28.7% in [3]; 56.5% in assay [4]; 41.5% in assay [5]; 57.9% in [6]. In addition, the growth in assay [7] was 7.89% (active); in [8], 52.4%; in assay [9], 31.4%; in assay [10], 47.6%; in assay [11], 49.7%; in assay [12], 40.3%. For the same compound, the growth is 31.4% in assay [13]; 62.2% in assay [14]; 25.8% in assay [15]; 53.5% in assay [16]; 52.2% in [17]; 28.7% in assay [18].

For the compound `COc1ccc(/C=C/C(=O)c2ccc(B(O)O)cc2)cc1O`, the growth in assay [1] was 31.2%; in assay [2] it was 64.6%; in [3], 72.6%; in assay [4], 89.2%; in assay [5], 80.7%; in assay [6], 74.1%. Also, the growth is 93% in assay [7]; 76.9% in assay [8]; 57.7% in [9]; 90.3% in [10]; 92.2% in assay [11]; 86.7% in [12]. Besides, the growth in [13] was 60.8%; in [14] it was 104%; in assay [15], 93.9%; in assay [19] it was 61.8%; in [17], 82.6%; in assay [18] it was 82.3%.

Turning to `COc1cc(C(=O)/C=C/c2cc(C(=O)c3cc(OC)c(OC)c(OC)c3)ccc2OC)ccc1N`, the growth in [1] is -10.2% (active); in assay [2], -58.3% (active); in [3], 29.5%; in assay [4] it was -7.07% (active); in [5], -79.9% (active); in assay [6] it was -20.6% (active). Also, the growth in [7] is -83.3% (active); in assay [8], -79.8% (active); in assay [9], -78.8% (active); in assay [10] it was -53.4% (active); in assay [11] it was -38.6% (active); in [12], 18.8%. Moreover, the growth is -86.7% (active) in assay [13]; 13.1% in assay [14]; -88.5% (active) in assay [15]; -6.91% (active) in assay [19]; -10.7% (active) in assay [17]; 4.31% (active) in [18].

Turning to `Clc1ccc2c(c1)NC1(CCSc3ccccc31)n1nccc1-2` (stereo not drawn), the growth in assay [1] is 98.5%; in [2], 90.9%; in [3], 95.5%; in assay [4] it was 102%; in assay [5], 88.6%; in assay [6], 81%. The growth is 99.4% in [7]; 94.7% in assay [8]; 92.3% in assay [9]; 98.4% in assay [10]; 98.7% in [11]; 104% in assay [12]. Also, the growth is 83.5% in assay [13]; 96.7% in [14]; 100% in assay [15]; 96.3% in assay [16]; 90.9% in assay [18].
